RAD54 inh = inhibitors of human RAD54 branch migration, primary screen, biochemical, fluorescence, single point; inhibition, % at 10.4 µM; RAD54 Holliday junction branch migration, FAM/BHQ fluorescence; AID 602329, 2012; DNA repair and recombination protein RAD54-like (Homo sapiens), Q92698; 360,000 tested, 0.14% active;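 active = mean normalized replicate activity at least 40 and at least half of replicates scoring 40 or more; inconclusive = only one of the two criteria met; inactive = mean below 40 and under half of replicates reaching 40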;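 also: inhibitors cause a drop in the FAM fluorescence signal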
dFosB act = activators of delta FosB homodimer, primary screen, biochemical, fluorescence polarization, TAMRA-CDK5 oligo, single point; purified delta FosB; percent of positive-control signal above neutral wells; AID 493131, 2011; activation, % at 25 µM; 340,000 tested, 0.99% active; Protein FosB (Mus musculus), P13346;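 active = mean activation above about 17%, with every replicate also reaching it, limit read from the data, passing the limit was not always enough; inconclusive = only one of the two conditions met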
Target sequence (P13346 whole entry, looked up): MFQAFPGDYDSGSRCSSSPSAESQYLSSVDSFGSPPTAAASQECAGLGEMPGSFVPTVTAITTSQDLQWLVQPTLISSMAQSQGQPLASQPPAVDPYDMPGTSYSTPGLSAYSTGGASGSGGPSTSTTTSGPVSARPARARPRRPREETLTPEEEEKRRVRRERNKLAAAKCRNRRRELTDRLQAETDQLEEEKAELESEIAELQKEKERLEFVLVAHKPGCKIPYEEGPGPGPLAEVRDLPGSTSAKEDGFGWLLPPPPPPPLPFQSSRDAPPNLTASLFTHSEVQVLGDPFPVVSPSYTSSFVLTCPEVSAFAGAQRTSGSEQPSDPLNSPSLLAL
INS-1E GSIS act = GLuc luminescence reporter in INS-1E cells, primary screen for activators of glucose-dependent secretion of insulin | activation, % at 16.6 µM | INS-1E GLuc reporter insulin secretion, 2-3 h | AID 743287, 2014 | 370,000 tested, 0.61% active;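 active = lowest replicate activation of at least 40%, so every replicate reaches that level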
MLL AF4-AF9 inh = inhibitors of AF4 peptide binding to AF9, primary screen, biochemical, AlphaScreen, biotin-AF4 peptide, FLAG-AF9, single point; Protein AF-9 (Homo sapiens), P42568; 350,000 tested, 0.47% active; inhibition, % at 10 µM; AID 651704, 2012;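 active = every replicate reaching a set inhibition limit, whatever the replicate mean, cut at about 25% in these data; inconclusive = mean inhibition reaches that limit but some replicates miss it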
DENV2 CPE rescue = inhibitors of DENV2 cytopathic effect, primary screen, cell-based, plate reader, single concentration | DENV2-infected cells, cytopathic effect rescue | AID 651640, 2012 | 350,000 tested, 1.7% active | CPE inhibition, % at 9.99 µM; in the data active = CPE inhibition above about 20%, passing the limit was not always enough; inconclusive = no clear call, values can overlap the other calls; tested in BHK-21 cells
RAD52 anneal inh = RAD52 DNA annealing inhibitors, primary screen, biochemical, FRET, single point, set 2; AID 651710, 2012; 360,000 tested, 0.46% active; DNA repair protein RAD52 homolog (Homo sapiens), P43351; inhibition, % at 18.7 µM; recombinant RAD52 DNA annealing, FRET fluorescence;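 active = every replicate showing at least 50% inhibition; inconclusive = mean inhibition at least 50% but not in every replicate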
Target sequence (P43351 whole entry, looked up): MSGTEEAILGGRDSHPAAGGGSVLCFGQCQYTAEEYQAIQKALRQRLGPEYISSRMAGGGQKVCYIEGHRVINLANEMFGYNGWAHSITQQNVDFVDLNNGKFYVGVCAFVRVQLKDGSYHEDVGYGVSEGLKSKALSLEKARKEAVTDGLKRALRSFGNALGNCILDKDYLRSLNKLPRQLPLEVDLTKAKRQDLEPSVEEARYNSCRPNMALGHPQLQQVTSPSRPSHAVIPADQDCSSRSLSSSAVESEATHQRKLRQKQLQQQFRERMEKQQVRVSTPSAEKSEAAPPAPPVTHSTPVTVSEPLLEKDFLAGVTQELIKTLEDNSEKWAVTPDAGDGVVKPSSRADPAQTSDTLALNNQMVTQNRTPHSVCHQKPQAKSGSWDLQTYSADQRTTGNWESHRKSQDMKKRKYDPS
Large screens that a line does not name were inactive; ! = a repeat was not active. Shown are actives, neighbours in structure and some others; about 3.1% of the full set was active somewhere.

C[C@@H]1CN([C@H](C)CO)C(=O)Cc2cc(NC(=O)CCCCCC(=O)Nc3ccccc3N)ccc2O[C@@H]1CN(C)C(=O)NC1CCCCC1	none (no result: dFosB act)
O=C(Cc1ccc(-n2c(=O)c3sccc3n(CC(=O)Nc3ccccc3)c2=O)cc1)NCc1ccco1	dFosB act 73 (no result: RAD54 inh, DENV2 CPE rescue)
C[C@@H]1CN([C@H](C)CO)C(=O)c2cccc(NC(=O)c3cnccn3)c2O[C@H]1CN(C)S(=O)(=O)c1cccs1	none (no result: dFosB act)
COc1ccc(C(=O)Nc2ccccc2C(=O)Nc2ccncc2)cc1	INS-1E GSIS act 45
O=C(N[C@@H]1CC[C@H](CCNS(=O)(=O)c2ccc(F)cc2)O[C@H]1CO)C1CCOCC1	none (no result: dFosB act)
CCn1c(=O)c2cc(C(=O)N3CCN(C)CC3)sc2c2ccccc21	DENV2 CPE rescue inconclusive (no result: INS-1E GSIS act)
CCn1ncc2c1C(=O)NC1c3ccccc3C(=O)N21 (stereo unspecified)	INS-1E GSIS act 51 (no result: MLL AF4-AF9 inh, DENV2 CPE rescue, RAD52 anneal inh)
C[C@@H]1CN([C@@H](C)CO)C(=O)Cc2cc(NC(=O)Nc3cccc4ccccc34)ccc2O[C@H]1CN(C)C(=O)Nc1ccc2c(c1)OCO2	none (no result: dFosB act)
C[C@H]1CN([C@@H](C)CO)C(=O)c2cccc(NC(=O)C3CC3)c2O[C@H]1CN(C)CC1CC1	none (no result: dFosB act)
C=C(C)C1Cc2c(C)nn(-c3cccc4cccnc34)c2C1 (stereo unspecified)	INS-1E GSIS act 51
CN(C)C(=O)c1ccc(-c2ccc(C3[C@H]4CNC[C@@H]3N4C(=O)Nc3cccc(Cl)c3)cc2)cc1 (stereo partly specified)	RAD52 anneal inh 56 (no result: RAD54 inh, dFosB act)
COc1ccc(NC(=O)N2[C@@H]3CNC[C@H]2C3c2ccc(-c3cccc(OC)c3)cc2)cc1 (stereo partly specified)	none (no result: RAD54 inh, dFosB act)
COC(=O)c1c(CCl)noc1C(=O)NCC1CCCO1 (stereo unspecified)	DENV2 CPE rescue 33
O=C(/C=C/c1ccccc1)NCCc1ccc2c(c1)OCCO2	DENV2 CPE rescue 59.2 (no result: RAD54 inh)
C=CCN=c1scc(-c2ccco2)n1/N=C/c1ccc(O)c(O)c1O	none (no result: RAD54 inh)
COc1cc(C(=O)Nc2nc3ccc4nc(C)sc4c3s2)cc(OC)c1OC	none (no result: INS-1E GSIS act, MLL AF4-AF9 inh, DENV2 CPE rescue, RAD52 anneal inh)
COc1ccc(NC(=O)N(C)C[C@@H]2Oc3ccc(NC(=O)NC4CCCCC4)cc3CC(=O)N([C@@H](C)CO)C[C@H]2C)cc1	none (no result: dFosB act)
O=[N+]([O-])c1cc2c(cc1/C=N\NS(=O)(=O)c1ccccc1)OCO2	none (no result: INS-1E GSIS act, MLL AF4-AF9 inh, DENV2 CPE rescue, RAD52 anneal inh)
O=C(OCC(=O)c1c[nH]c2ccccc12)c1cncc(Br)c1	none
C[C@@H]1CN([C@H](C)CO)C(=O)c2cccc(NS(C)(=O)=O)c2O[C@@H]1CN(C)CC1CC1	none (no result: dFosB act)
C[C@H](CO)N1C[C@H](C)[C@H](CN(C)Cc2ccccc2)Oc2ncc(C#Cc3cccnc3)cc2C1=O	none (no result: dFosB act)
O=C(O)c1ccc(Cl)c(S(=O)(=O)N(Cc2ccccc2)c2ccc(Cl)cc2)c1	none
CC(C)[C@@H](C(=O)NC1CCN(Cc2ccccc2)CC1)N1C(=O)N2CCc3c([nH]c4ccccc34)[C@@]2(C)C1=O	MLL AF4-AF9 inh 27, DENV2 CPE rescue 39 (no result: INS-1E GSIS act)
CN(C)C(=O)CSC1c2ccccc2C(=O)N1c1ccccc1 (stereo unspecified)	none
CC(C)Cn1c(=O)n(C)c(=O)c2[nH]cnc21	INS-1E GSIS act 73
c1ccc(-c2cc3ccccc3[nH]2)cc1	DENV2 CPE rescue 27
COc1ccc(CC(=O)Nc2ccc(C)c(S(=O)(=O)N3CCCCCC3)c2)cc1	DENV2 CPE rescue 35.4
O=C(C[C@H]1CC[C@H](NC(=O)Nc2cc(F)ccc2F)[C@H](CO)O1)Nc1ccc(-c2ccccc2)cc1	none (no result: dFosB act)
Cc1cccc(C)c1NC(=O)c1csc([C@@H]2O[C@H](CO)[C@H](O)[C@H](O)[C@H]2O)n1	INS-1E GSIS act 53 (no result: dFosB act)
COc1ccc(/C=N/NC(=O)C(C)n2nnc3ccccc32)cc1OC (stereo unspecified)	none (no result: INS-1E GSIS act, MLL AF4-AF9 inh, DENV2 CPE rescue, RAD52 anneal inh)
N#Cc1cccc(-c2ccc([C@@H]3[C@H]4CN(Cc5ccccc5F)CCCCN4[C@H]3CO)cc2)c1	none (no result: dFosB act)
O=C(NCCC1CCCCN1S(=O)(=O)c1ccccc1)C(=O)NCc1ccccn1 (stereo unspecified)	DENV2 CPE rescue 92
O=C(CCN1CCOCC1)c1ccc2c(c1)OCCO2	INS-1E GSIS act 48 (no result: MLL AF4-AF9 inh, DENV2 CPE rescue, RAD52 anneal inh)
COc1ccc([N+](=O)[O-])cc1NC(=O)C(C)OC(=O)C1CC(=O)N(Cc2ccco2)C1 (stereo unspecified)	DENV2 CPE rescue 95.5
COc1cc(/C=C/C(=O)OCC(=O)NC(=O)C2COc3ccccc3O2)ccc1OC(F)F (stereo unspecified)	INS-1E GSIS act 45
C=CCOC(=O)C1=C[C@@H](c2ccc(C(F)(F)F)cc2)[C@H](CCCO)[C@@H](OCC)O1	DENV2 CPE rescue 36.4! (no result: INS-1E GSIS act)
C[C@H](CO)N1C[C@H](C)[C@H](CN(C)S(=O)(=O)c2ccccc2)Oc2ccc(NC(=O)Cn3cnnn3)cc2CC1=O	none (no result: dFosB act)
CCOC(=O)N1CCN(c2cc(NCCC(=O)O)c3c4c(onc24)-c2ccccc2C3=O)CC1	none (no result: INS-1E GSIS act, MLL AF4-AF9 inh, DENV2 CPE rescue, RAD52 anneal inh)
CCCNC(=O)N(C)C[C@H]1Oc2cc(C3=CCCC3)ccc2S(=O)(=O)N([C@H](C)CO)C[C@H]1C	DENV2 CPE rescue 30 (no result: dFosB act)
CCCCCCN1C[C@H](O)[C@@H](n2cc(-c3ccc(F)cc3)nn2)C[C@@H]1c1ccc(C)cc1	none (no result: dFosB act)
COC(=O)C1=C(C)N(Cc2ccccc2C(F)(F)F)C(=NCc2ccc3c(c2)OCO3)NC1c1cccc(F)c1 (stereo unspecified)	INS-1E GSIS act 48.7 (no result: RAD54 inh, dFosB act, MLL AF4-AF9 inh)
COc1cc(/C=C2\SC(=O)N(CC(=O)Nc3cccc(C)c3)C2=O)ccc1OC(C)C(=O)O (stereo unspecified)	none
O=C(CCN1C(=O)/C(=C/c2ccc(F)cc2)SC1=S)NCCc1ccc(O)cc1	dFosB act 68
COc1ccc(-c2c(-c3cc(OC)cc(OC)c3)n(C)c3ccc(Br)cc23)cc1	DENV2 CPE rescue 32
COc1cccc(C(=O)Nc2cc(C)c3c(=O)oc4ccccc4c3n2)c1	MLL AF4-AF9 inh 43 (no result: INS-1E GSIS act)

High-throughput results: PubChem BioAssay, Broad Institute
